A selection: hits, their analogues and other compounds. The true share with any hit is near 3%.
GDH-TPI inh: GDH-TPI coupled enzyme inhibition counter-screen | actives 1.2% (n = 360,000) | inhibition, % at 4.8 µM | AID 588335 | GDH-TPI coupled enzyme counterscreen, NADH absorbance; in the data active means inhibition above about 30%;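 further: 0% = DMSO wells and 100% = wells lacking the enzyme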
Mtb BioA inh: inhibitors of Mycobacterium tuberculosis BioA enzyme. purified M. tuberculosis BioA enzyme, plate reader. inhibition, % at 9.99 µM. actives 0.096% (n = 360,000). AID 602481; in the data active means inhibition above about 40%
FadD28 binding: blocks FadD28 binding to the bisubstrate probe; actives 0.22% (n = 360,000); AID 588549; inhibition, % at 12.5 µM; fluorescence polarization; in the data active means inhibition above about 8.5%, passing the limit was not always enough
Rv3671c inh: Rv3671c (M. tuberculosis) protease inhibition; P9WHR9; inhibition, % at 5.96 µM; actives 0.048% (n = 320,000); in the data active means inhibition above about 38%;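 further: extracellular domain of Rv3671c used as enzyme; 0% = enzyme with DMSO and 100% = no enzyme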
Mtb FBA inh: inhibitors of M. tuberculosis fructose-bisphosphate aldolase | inhibition, % at 1 µM | purified M. tuberculosis FBA, fluorescence read-out | actives 2.3% (n = 360,000) | P9WQA3 | AID 588726; in the data active means inhibition above about 27%;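 further: 0% = vehicle and 100% = reference inhibitor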
Target sequence (P9WQA3 whole entry, looked up): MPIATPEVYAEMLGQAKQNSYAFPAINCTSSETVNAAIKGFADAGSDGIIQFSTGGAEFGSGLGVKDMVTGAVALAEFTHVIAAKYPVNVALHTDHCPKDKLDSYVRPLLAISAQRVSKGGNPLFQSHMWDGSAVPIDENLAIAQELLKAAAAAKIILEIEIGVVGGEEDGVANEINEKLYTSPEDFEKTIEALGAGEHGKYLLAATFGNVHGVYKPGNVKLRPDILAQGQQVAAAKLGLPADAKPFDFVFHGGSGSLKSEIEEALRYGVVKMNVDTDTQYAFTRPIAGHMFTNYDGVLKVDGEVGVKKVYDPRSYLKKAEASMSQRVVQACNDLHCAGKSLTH
Active calls of the source: *; nt = not tested or not shown; + = active, no number.

SMILES	GDH-TPI inh	Mtb BioA inh	FadD28 binding	Rv3671c inh	Mtb FBA inh
C[C@@H]1CN([C@H](C)CO)C(=O)c2cc(NS(=O)(=O)c3ccccc3)ccc2O[C@@H](C)CCCCO[C@H]1CN(C)C(=O)NC1CCCCC1	nt	2.5	nt	nt	nt
CC(C)C#Cc1ccc2c(c1)O[C@@H](CN(C)C(=O)C1CCCCC1)[C@@H](C)CN([C@@H](C)CO)S2(=O)=O	nt	2.3	nt	nt	nt
COc1ccc(S(=O)(=O)N(C)C[C@@H]2OCCCC[C@H](C)Oc3ccc(NC(=O)NC(C)C)cc3C(=O)N([C@@H](C)CO)C[C@H]2C)cc1	nt	-1.3	nt	nt	nt
CO[C@@H]1CN(C)C(=O)c2ccc(NS(=O)(=O)c3ccc(Cl)cc3)cc2OC[C@H](C)N(C)C[C@H]1C	nt	-0.6	nt	nt	nt
COCC#Cc1ccc2c(c1)O[C@@H](CN(C)C(=O)C1CC1)[C@@H](C)CN([C@H](C)CO)S2(=O)=O	nt	-0.4	nt	nt	nt
O=C(Nc1ccc([N+](=O)[O-])cc1)N1CCCCCC1	15.5	4.3	-5.3	6.7	-0.5
CCOC(=O)CSc1nc2c(sc(=S)n2Cc2ccco2)c(=O)n1-c1ccccc1	32.9*	-1.3	-0.2	-8.5	-2.4
C[C@@H]1CN([C@H](C)CO)C(=O)c2cc(NC(=O)c3ccncc3)ccc2O[C@@H](C)CCCCO[C@H]1CN(C)Cc1ccc(C(=O)O)cc1	nt	0.1	nt	nt	nt
CCn1c(N)c(C(=O)NC2CCCCC2)sc1=S	43.3*	nt	-1.4	2.0	0.1
O=C(O)c1ccc(/C=N/Nc2ccc(C(F)(F)F)cn2)cc1	38.1*	nt	-0.7	nt	-0.3
CN(C)c1ccc(/C=N/NC(=O)c2cccc(N3CCCC3=O)c2)cc1	45.8*	nt	-4.1	6.2	-7.6
Cn1cc(/C=N\NC(=O)c2cccs2)c2ccccc21	32.1*	nt	-3.4	-3.7	-0.1
CC1(C)CC(=O)c2sc(NC(=O)CN3C(=O)CCC3=O)nc2C1	31.8*	-0.4	-0.6	15.7	3.0
Cc1ccc(S(=O)(=O)Nc2ccc3c(c2)C(=O)N([C@H](C)CO)C[C@H](C)[C@@H](CN(C)Cc2ccncc2)O3)cc1	nt	-0.8	nt	nt	nt
N#Cc1nc(-c2cccc3ccccc23)oc1NCC1CCCO1 (stereo unspecified)	9.4	-0.5	-0.9	8.8	+
CCN(CC)c1ccc(/C=N/NC(=O)CNC(=O)C2COc3ccccc3O2)c(O)c1 (stereo unspecified)	33.3*	-1.0	-1.1	6.9	4.6
NC(=O)c1nc(C2CCCCC2)nc2c1[nH]c(=O)n2-c1ccc(F)cc1	2.4	-0.6	-1.1	-8.2	6.3
CC(=O)Nc1sc(N/N=C/c2ccc(C)cc2)nc1-c1ccc(C)cc1	7.5	nt	-1.5	3.1	1.1
COc1ccc(C2C(C#N)=C(C)NC3=C2C(=O)CC(C)(C)C3)cc1 (stereo unspecified)	12.8	2.3	-2.6	-7.2	16.8
CN(C)c1ccc(C(=O)C(O)c2ccccc2Cl)cc1 (stereo unspecified)	45.8*	nt	-0.7	nt	2.3
Oc1cccc2ccc(/C=C/c3cccs3)nc12	30.9*	-1.5	-1.8	-3.1	-1.9
CCCNC(=O)C[C@H]1CC[C@H]2[C@@H](COC[C@@H](O)CN2CC2CCCCC2)O1	nt	-1.2	nt	nt	nt
COCCN1C(=O)C(=O)/C(=C(/O)c2cccc(OC)c2)C1c1ccco1 (stereo unspecified)	35.1*	-1.1	-0.3	4.6	-3.5
CCn1cc(/C=C(\NC(=O)c2ccccc2F)C(=O)N2CCN(C)CC2)c2ccccc21	38.9*	-0.4	-0.8	nt	0.7
Cc1cc(OCC(=O)N2CCC(C(=O)O)(c3ccccc3)CC2)c2c(C)c(C)c(=O)oc2c1	-1.0	7.8	-1.4	-11.8	64.0*
SMILES	GDH-TPI inh	Mtb BioA inh	FadD28 binding	Rv3671c inh	Mtb FBA inh
O=C(Nc1ccc2c(c1)[C@H]1C[C@H](CC(=O)N3CCc4ccccc4C3)O[C@H](CO)[C@H]1O2)c1cccnc1	nt	35.8	nt	nt	nt
CN(C)C(=O)C[C@@H]1C=C[C@@H](NC(=O)C2CC2)[C@H](CO)O1	nt	2.8	nt	nt	nt
C=CCN1C(=O)S/C(=C/c2ccsc2)C1=O	23.4	-3.2	-1.6	2.5	-0.5
CCC(C)Sc1ccc(-c2nc3ccc(C)cn3c2NCc2ccccc2)cc1OC (stereo unspecified)	42.4*	-0.8	-1.2	3.8	115.9*
Cc1ccc(C)n1-c1sccc1C(=O)O	6.2	-3.7	21.2*	nt	-2.5
COc1ccc(/C=C(/NC(=O)c2ccccc2)C(=O)N/N=C/c2cccs2)cc1OC	69.3*	-1.0	0.2	6.7	-2.0
CCOC(=O)C1CCCN(C(=O)Cn2nc(C)n3c(cc4c(OC)cccc43)c2=O)C1 (stereo unspecified)	8.7	0.1	0.6	2.5	193.5*
CNc1cncc(-c2ccc(OCCCN(C)C)nc2)n1	13.7	-1.8	-2.5	nt	+
Cc1ccc(-c2c(C#N)c(N)n(-c3ccccc3)c(=O)c2C#N)cc1	40.3*	nt	1.2	8.9	4.5
C[C@H]1CN([C@@H](C)CO)C(=O)c2cc(-c3cccnc3)cnc2O[C@H]1CN(C)C(=O)Nc1ccccc1	nt	0.7	nt	nt	nt
N#Cc1nc(-c2ccccc2)oc1NCC1CCCO1 (stereo unspecified)	6.5	nt	-4.6	-1.7	171.0*
C[C@H]1CN([C@@H](C)CO)C(=O)c2cc(C3=CCCC3)cnc2O[C@@H]1CN(C)C(=O)c1ccc2c(c1)OCO2	nt	2.8	nt	nt	nt
CNc1oc(-c2ccc(Cl)cc2)nc1C#N	0.3	nt	-1.0	-1.3	+
CCC(=O)OCc1cc(=O)oc2ccc3ccccc3c12	16.4	0.0	-3.5	2.5	170.0*
CCC(=O)Nc1cccc(-c2nc3ccccc3o2)c1	0.0	-1.0	-4.5	6.3	10.7
Cc1c(C=O)c2ccccn2c1C(=O)c1ccc(F)cc1	33.0*	2.1	1.5	-6.7	-2.3
Cc1[nH]c2ccccc2c1/C=N/NC(=O)c1cc(-c2cccs2)[nH]n1	28.5	nt	-2.7	24.0	5.3
Cc1ccc(S(=O)(=O)Nc2ccc3c(c2)C(=O)N([C@H](C)CO)C[C@H](C)[C@@H](CN(C)S(=O)(=O)c2c(C)noc2C)OCCCC[C@H](C)O3)cc1	nt	1.2	nt	nt	nt
COc1ccccc1-c1coc2c(CN3CCC(C)CC3)c(O)ccc2c1=O	26.9	1.5	-1.6	-1.4	148.8*
O=S(=O)(N/N=C\C=C\c1ccccc1)c1ccc(Br)cc1	38.8*	-0.5	2.2	3.0	-2.5
O=C(CC(SCCO)c1ccc([N+](=O)[O-])cc1)c1ccco1 (stereo unspecified)	31.0*	-2.4	-1.9	-2.1	0.6
CNc1nnc(-c2ccncc2)s1	16.5	-1.4	0.2	-6.6	145.1*
COc1ccc(CSc2nc(C)[nH]c2[N+](=O)[O-])cc1[N+](=O)[O-]	41.5*	-1.4	0.5	-8.4	-9.8
O=C(N/N=C/c1ccc(O)c([N+](=O)[O-])c1)C(O)(c1ccccc1)c1ccccc1	35.3*	0.8	0.5	2.1	-4.1
CC(C)NC(=O)N(C)C[C@H]1Oc2ccc(NS(=O)(=O)c3ccc(F)cc3)cc2CC(=O)N([C@H](C)CO)C[C@H]1C	nt	-2.6	nt	nt	nt
SMILES	GDH-TPI inh	Mtb BioA inh	FadD28 binding	Rv3671c inh	Mtb FBA inh
CN(C)c1ccc(C2N(c3ccc(F)cc3)C(=O)C3CCCN32)cc1 (stereo unspecified)	39.6*	-2.2	0.2	-0.6	-1.4
COCCN(C[C@@H]1N[C@@H](CO)[C@@H]1c1ccc(-c2cccnc2)cc1)C(C)=O	nt	2.2	nt	nt	nt
CCc1ccc[n+](-c2[nH]c(=O)sc2/C=N/N=C(\[O-])c2ccncc2)c1	24.8	nt	-4.2	-10.5	-5.5
CO[C@H]1CN(C)C(=O)c2cc(NS(=O)(=O)c3ccccc3)ccc2OC[C@@H](C)N(Cc2ccccn2)C[C@H]1C	nt	0.5	nt	nt	nt
CCn1cc(/C=C(\NC(=O)c2ccccc2Cl)C(=O)NCCN2CCOCC2)c2ccccc21	22.3	nt	0.7	0.3	-4.8
O=C1CCCC2=C1C1(CCCCC1)N=C(Nc1nc3ccccc3o1)N2	50.6*	nt	0.5	0.0	-5.5
